PubChem BioAssay (NCI)
Compounds without any hit were thinned out: in the full panel of roughly 83,000, 20% have a hit.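 Step 1: grow cells in 96-well plates. Step 2: add test compound at a single concentration. Step 3: incubate 48 h. Step 4: record percent growth.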 Calls of active or inactive are those of the source. How the source made its calls: active means growth percent below 10; inactive means the rest.

Tests used:
Test in all cases: NCI-60 one-dose screen, 48 h (100 = growth as untreated, 0 = no growth, -100 = all killed)
Settings in all cases: 10 µM unless noted
[1] = tested on: NCI-H23 lung
[2] = tested on: NCI-H226 lung
[3] = tested on: NCI-H322M lung
[4] = tested on: HOP-62 NSCLC
[5] = tested on: NCI-H460 lung
[6] = tested on: NCI-H522 lung
[7] = tested on: A549/ATCC NSCLC
[8] = tested on: 786-0 renal
[9] = tested on: COLO 205 colon
[10] = tested on: DU-145 prostate
[11] = tested on: K-562 leukemia
[12] = tested on: MALME-3M melanoma
[13] = tested on: MDA-MB-231 breast
[14] = tested on: RXF 393 renal
[15] = tested on: SF-268 CNS
[16] = tested on: SF-539 CNS
[17] = tested on: UACC-257 melanoma
[18] = tested on: M14 melanoma
[19] = tested on: HCT-15 colon
[20] = tested on: SF-295 CNS

Measured: growth

CCN(CC)c1ccc(C(O)C2=CC(=O)c3ccccc3C2=O)cc1 (stereo not given)
active: [1] -2.03% | [4] -12.7% | [5] 7.97% | [6] -62.2% | [8] 3.34% | [10] 3.92% | [11] 2.86% | [12] -11.3% | [13] -51% | [14] -80.2% | [15] -30.9% | [16] -38.2% | [17] 9.28%
inactive: [2] 37.5% | [3] 25.2% | [7] 47.6% | [9] 21.6% | [18] 13.8% | [19] 30.3%

CC/C=C\C=C/C(=O)N/C=C/CC1Cc2cccc(O)c2C(=O)O1 (stereo not given)
inactive: [1] 77.1% | [2] 110% | [3] 119% | [4] 65.5% | [5] 130% | [6] 55.2% | [7] 84.8% | [8] 81.5% | [9] 94.2% | [10] 76.4% | [11] 25.9% | [12] 98.8% | [13] 64.3% | [15] 119% | [20] 262% | [16] 38.3% | [17] 86.7% | [18] 44.2% | [19] 80.3%

Cc1ccc(C(=O)Nc2ccc(Cl)cc2C(=O)NCc2ccccc2)cc1
inactive: [1] 96.7% | [2] 92.9% | [3] 98.2% | [4] 88.3% | [5] 92.4% | [6] 53.9% | [7] 85.9% | [8] 97.8% | [9] 97.4% | [10] 96% | [11] 30% | [12] 88.9% | [13] 95.8% | [14] 87.4% | [15] 94.2% | [16] 82.3% | [17] 85.2% | [18] 74.9% | [19] 57.4%

Cc1ccc(C=C2C(Cl)=C(Cl)C(Cl)=C2Cl)cc1
active: [1] -57.5% | [2] -79% | [3] -37.2% | [4] -58.6% | [5] -31.3% | [6] -57.2% | [7] -61.2% | [8] -86.8% | [9] -80.3% | [10] -45.3% | [12] -45.1% | [13] -6.71% | [15] -68.6% | [20] -19.5% | [16] -84.5% | [17] -83.2% | [18] -85.8%
inactive: [11] 24.6%

C/C(=C\CCc1ccoc1)CC/C=C(\C)CCCN1CCC(CO)CC1
inactive: [1] 74.8% | [2] 74.9% | [3] 74.9% | [4] 83% | [5] 53.8% | [6] 54.6% | [7] 65.9% | [8] 48.5% | [10] 80.8% | [12] 11% | [13] 50% | [15] 79.2% | [20] 47.4% | [16] 48.9% | [17] 49% | [18] 36.3%
active: [9] -21.4% | [11] -15.8%

CC(=O)NC1(C(=O)O)CCCC1
inactive: [1] 133% | [2] 113% | [3] 130% | [4] 117% | [5] 109% | [6] 103% | [7] 126% | [8] 110% | [9] 125% | [10] 126% | [11] 96.6% | [12] 135% | [13] 119% | [15] 111% | [20] 110% | [16] 104% | [17] 100% | [18] 110% | [19] 112%

ClC1=C(Cl)C(Cl)=C(Cl)C1=C/C=C/c1ccccc1
active: [1] -45.9% | [2] -70.5% | [3] -27.8% | [4] -68.2% | [5] 0.0738% | [6] -52.4% | [7] -58% | [8] -71.3% | [9] -90.6% | [10] -46.5% | [11] -18.9% | [12] -38.8% | [13] -17.2% | [15] -48.7% | [20] -2.39% | [16] -92.4% | [17] -80.7% | [18] -55.6% | [19] -77%

COc1ccc2nc3cc(Cl)ccc3c(N3CCN(c4ccnc(Nc5ccc(F)cc5)n4)CC3)c2c1
inactive: [1] 89.3% | [2] 98.5% | [3] 97.7% | [4] 92.9% | [5] 94% | [7] 79.5% | [8] 70.4% | [9] 108% | [10] 93.1% | [11] 43.1% | [12] 105% | [13] 58.4% | [15] 79.2% | [20] 75.9% | [16] 85.4% | [17] 105% | [18] 102% | [19] 48.3%
active: [6] -5.18%

C/C(=C\CCc1ccsc1)CC/C=C(\C)CCCN1CCC(CO)CC1
inactive: [1] 61.4% | [2] 63.4% | [3] 76.2% | [4] 62.1% | [6] 27.7% | [7] 36.6% | [10] 64.5% | [13] 19.6% | [15] 60.6%
active: [5] -46.3% | [8] 5.43% | [9] -54.9% | [11] -51.4% | [12] -66.9% | [20] 7.65% | [16] 9.87% | [17] -32.4% | [18] -47.4% | [19] 0.233%

O=C(N1CCC(CN=c2cc3n(-c4ccc(Cl)cc4)c4ccccc4nc-3cc2Nc2ccc(Cl)cc2)CC1)N1CC1
active: [1] -58.2% | [3] -54.3% | [4] -85.2% | [5] -71.5% | [6] -76.7% | [7] -89.4% | [8] -93.2% | [9] -59% | [10] -95.3% | [11] -66.5% | [12] -72.5% | [13] -56.9% | [14] -93.3% | [15] -63.6% | [16] -88% | [17] -94.4% | [18] -73.8% | [19] -36.8%
inactive: [2] 37.2%

CCCCCCCC1(C)NC(=O)NC1=O (stereo not given)
inactive: [1] 132% | [2] 113% | [3] 119% | [4] 102% | [5] 104% | [6] 99.6% | [7] 122% | [8] 108% | [9] 120% | [10] 115% | [11] 90.6% | [12] 126% | [13] 116% | [15] 106% | [20] 124% | [16] 97.6% | [17] 114% | [18] 106% | [19] 113%

CC(=O)Oc1ccc(C2OC(c3ccc4ccccc4c3OC(C)=O)=NN2C(C)=O)c(OC(C)=O)c1 (stereo not given)
active: [5] 6.03% | [6] 4.49% | [7] 6.76% | [8] 5.71% | [11] 4.1% | [12] 8.98% | [14] 1.4% | [17] -28.2% | [18] 3.34%
inactive: [1] 28.8% | [2] 15.7% | [3] 24.4% | [4] 14.7% | [9] 15.9% | [10] 22.7% | [13] 39.9% | [15] 13.7% | [16] 13.9% | [19] 34.1%

CCCCCCOc1ccc(/C=N/NC(N)=S)cc1
active: [6] -64% | [8] 9.39%
inactive: [1] 54.3% | [2] 66% | [3] 122% | [4] 100% | [5] 92.6% | [7] 88.3% | [9] 50.2% | [10] 71.9% | [11] 17.8% | [12] 17.9% | [13] 29.5% | [14] 22.6% | [15] 47.2% | [16] 16.5% | [17] 48.2% | [18] 44.6% | [19] 33.9%

COc1cc(/C=C2\COc3ccc(O)c(O)c3C2=O)cc(OC)c1
inactive: [1] 49.1% | [2] 68.3% | [3] 29.2% | [5] 10.5% | [7] 24.6% | [9] 32.5% | [15] 11% | [20] 80.3%
active: [4] 2.74% | [6] -42.1% | [8] -29.4% | [10] 9.48% | [11] -0.232% | [12] -59.4% | [13] -37.1% | [16] -70.1% | [17] 6.52% | [19] -24.1%

COc1ccc(/C=C2\COc3ccc(O)c(O)c3C2=O)cc1OC
inactive: [1] 41% | [2] 46.6% | [3] 48.9% | [4] 11.6% | [7] 31.7% | [9] 55.6% | [20] 72.2% | [17] 31.4%
active: [5] 1.26% | [6] -55.5% | [8] -17.8% | [10] 6.44% | [11] 0.0834% | [12] -57.4% | [13] -2.32% | [15] 9.74% | [16] -55.4% | [19] -39.4%

C=C1c2c(C)nn(-c3ccc(C#CCOC4OC(CO)C(O)C(O)C4O)cc3)c2N(C)C23C[C@H]1C1(C)c4c(C)nn(-c5ccc(C#CCOC6OC(CO)C(O)C(O)C6O)cc5)c4N(C)C(C)(C[C@H]12)C3 (stereo not given in full)
inactive: [1] 12.4% | [2] 23.4% | [7] 24.9% | [8] 17.2% | [10] 16.9% | [14] 37.5% | [17] 34.2% | [19] 21.7%
active: [3] 1.68% | [4] 3.61% | [5] -45.9% | [6] -3.82% | [9] 8.45% | [11] 9.32% | [12] 5.2% | [13] 5.4% | [15] 7.57% | [16] -15.3% | [18] 0.248%
